# Screens deposited in PubChem BioAssay by National Center for Advancing Translational Sciences (NCATS).
# BAZ2B block: BAZ2B (human) inhibition; 360,000 tested, 4.4% active; AID 504333; AlphaScreen BAZ2B-H3K14Ac peptide displacement; Potency, µM (series often up to 114 µM), most hits filed as inhibitors; further: nearly all actives have a fitted effect of over 60% in size
#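 Multi-concentration screen (max 110 uM) measuring displacement of acetylated histone H3 peptide from BAZ2B by AlphaScreen, using 50 nM protein, 50 nM peptide and 10 ug/mL streptavidin donor plus Ni-chelate acceptor beads.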
# G9a inh: blocks human histone lysine methyltransferase G9a; G9a H3K9 monomethylation, AlphaScreen, 2 h; Potency, µM (series often up to 102 µM), most hits filed as inhibitors; 350,000 tested, 8.8% active; further: nearly all actives have a fitted effect of over 75% in size
# Target sequence (Q96KQ7 913-1193 limits assumed): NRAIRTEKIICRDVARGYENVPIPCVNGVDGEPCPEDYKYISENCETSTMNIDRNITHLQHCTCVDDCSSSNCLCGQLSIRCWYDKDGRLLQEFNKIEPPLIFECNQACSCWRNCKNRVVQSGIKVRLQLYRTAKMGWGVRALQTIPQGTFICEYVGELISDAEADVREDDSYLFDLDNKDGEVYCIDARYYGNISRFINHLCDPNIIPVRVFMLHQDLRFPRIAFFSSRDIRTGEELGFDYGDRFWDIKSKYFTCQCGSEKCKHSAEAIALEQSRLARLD
#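 G9a (20 nM) was preincubated 15 min with compound, then reacted 2 h at room temperature with 500 nM biotin-H3K9 peptide and 20 µM SAM. Monomethyl-H3K9 detected by AlphaScreen using anti-H3K9me1 antibody.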
# Sfp PPTase inh: Sfp phosphopantetheinyl transferase inhibition; Biochemical Sfp PPTase activity, qHTS; Potency, µM, usual class: inhibitors; 310,000 tested, 3.5% active;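 further: the enzyme is Sfp with the accession as filed and its product quenches rhodamine fluorescence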
#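 Step 1, compound plus 15 nM Sfp-PPTase, 15 min, room temperature. Step 2, add rhodamine-CoA (5 uM) and BHQ-2-YbbR (12.5 uM). Step 3, read 525/598 nm fluorescence at 0 and 30 min.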
# HP1b binding inh: HP1-beta chromodomain-methylated histone interaction inhibition. Potency, µM (series often up to 114 µM), hits mostly inhibitors. AlphaScreen HP1-beta / biotin-H3K9me3 peptide binding. 390,000 tested, 0.56% active. AID 540317. P83916; further: nearly all actives have a fitted effect of over 70% in size
# Target sequence (P83916 whole entry, looked up): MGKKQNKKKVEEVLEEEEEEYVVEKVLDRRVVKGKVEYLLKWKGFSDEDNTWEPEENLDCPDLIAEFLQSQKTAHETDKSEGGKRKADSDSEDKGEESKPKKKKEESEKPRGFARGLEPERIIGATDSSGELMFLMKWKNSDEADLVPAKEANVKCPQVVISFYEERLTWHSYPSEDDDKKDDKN
#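 Compound inhibition of the preformed complex between 50 nM HP1-beta and 50 nM biotinylated H3K9me3 peptide was read by AlphaScreen. Buffer was PBS pH 7.4 with 0.01% Tween-20. Incubations ran 30 min at room temperature, with 10 ug/mL donor/acceptor beads.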
# JMJD2A Tudor inh: blocks the human JMJD2A Tudor domain. Potency, µM (doses to about 114 µM), usual class: inhibitors. AlphaScreen JMJD2A-Tudor / H3K4me3 peptide binding. 390,000 tested, 4.4% active; further: nearly all actives have a fitted effect of over 50% in size
# Hits are given with their value; 0 = inactive; ? = inconclusive; - = not tested or not shown; [ ] = remark or other dose. A selection: hits, their analogues and other compounds. The true share with any hit is near 12%. The call rests on the fitted dose curve; in most records, active means well fitted curve in the direction sought with a large enough effect; inconclusive means small, poorly fitted or top-dose-only effect, or another doubt; inactive means no such curve, though single readings can be large; an effect the other way counts as inactive or inconclusive.
SMILES,BAZ2B block,G9a inh,Sfp PPTase inh,HP1b binding inh,JMJD2A Tudor inh
C/C(CC(=O)Nc1ccc(C)c(Cl)c1)=N\NC(=O)c1ccccn1,0,0,0,0,0
Cc1ccccc1NC(=O)Cn1c(=O)n(Cc2ccc3c(c2)OCO3)c(=O)c2oc3ccccc3c21,0,0,-,0,0
O=C(NC1CCCC1)c1cc(S(=O)(=O)N2CCCC2)ccc1Cl,0,-,0,0,0
COc1cccc(C2/C(=C(/O)c3ccccc3)C(=O)C(=O)N2CCCC(=O)O)c1 (configuration not stated),?,?,0,0,50µM
Cc1ccc([N+](=O)[O-])c(OCCN2CCC(Cc3ccccc3)CC2)c1,22µM,?,?,?,3.2µM
COc1ccc(N2CCC(CNC(=S)Nc3cc(C)cc(C)c3)C2)cc1 (configuration not stated),3.2µM,?,0,16µM,20µM
Cc1cc2c(s1)c1cnn(Cc3c(F)ccc(C)c3Cl)c(=O)c1n2C,-,-,-,-,0
O=C(CSc1ccccc1)NCc1ccc2c(c1)CCN2C(=O)c1ccc(Cl)cc1,0,0,-,0,0
CC(=O)Nc1ccc(NC(=O)C2CCCN2S(=O)(=O)c2ccc3c(c2)CCCC(=O)N3)cc1 (configuration not stated),?,?,-,0,0
Cc1nc2ccc(S(=O)(=O)N3CCN(S(=O)(=O)c4c(F)cccc4F)CC3)cc2s1,-,-,-,-,0
CC[C@]12CCCN3CCc4c(n(c5ccccc45)C(=O)C1)[C@@H]32,0,0,-,0,0
COc1ccc(NC(=S)c2ccc3ccccc3n2)cc1,11.2µM,7.94µM,22.4µM,10µM,39.8µM
Cc1ccc(-c2noc(-c3ccc(N4CCOCC4)c([N+](=O)[O-])c3)n2)cc1,?,0,-,0,0
CC(=O)Nc1ccc(C(=O)OCC(=O)Nc2ccc(N3CCOCC3)cc2)cc1,0,?,0,0,0
CCN(Cc1cc(=O)n2cc(Cl)c(C)c(Cl)c2n1)Cc1nc2ccccc2c(=O)[nH]1,-,50µM,0,0,0
O=C(CN1C(=O)NC2(CCCCC2)C1=O)Nc1ccc2c(c1)OCCCO2,0,0[12.7 µM],-,0,0
COc1ccc(OC)c(C2=NS(=O)(=O)N(C)C(C(=O)Nc3cccc(C(C)=O)c3)=C2)c1,?,44.7µM,0,0,15.8µM
Cc1ccc(S(=O)(=O)Nc2ccc(N3CCOCC3)cc2)cc1C,0,45µM,0,0,?
C/C(=N/Nc1ccc(C(=O)O)cc1)c1ccc(O)c(O)c1O,0,3.5µM,40µM,0,10µM
COc1ccc(N2CCN(C(CNC(=O)C(=O)NCC3CCCO3)c3ccco3)CC2)cc1 (configuration not stated),0,31.6µM,0,0,0
CCOc1cc(CNc2ccc(N3CCCC3)cc2)cc(Cl)c1OC,12.6µM,10µM,?,20µM,11.2µM
CCc1ccc(-n2c(=O)c3c4c(sc3n(CC(=O)NC(C)CC)c2=O)CCCC4)cc1 (configuration not stated),0,0,-,0,0
Cc1ccc(CNC(=O)/C=C/c2ccc(Br)o2)cc1,?,1.4µM,28µM,0,0
CCCCOC(=O)c1ccc(NC(=S)NC(=O)c2c(Cl)cnn2CC)cc1,0,0[12.7 µM],45µM,0,0
Cc1ccc(CNC(=O)CCCCCn2c(=O)c3sccc3n(CC(=O)N(C)c3ccccc3)c2=O)cc1,0,0,-,0,0
SMILES,BAZ2B block,G9a inh,Sfp PPTase inh,HP1b binding inh,JMJD2A Tudor inh
c1ccc2c(c1)ccc1ccccc12,-,-,-,0,0
O=S(=O)(c1ccc2[nH]c3c(c2c1)CCCC3)N1CCCCC1,25.1µM,-,0,0,0
Cc1c(C#N)c(O)[nH]c(=O)c1N=Nc1ccc(S(N)(=O)=O)cc1,0,79.4µM,0,?,?
COc1ccc(Cc2nc3c([nH]2)c(=O)n(C)c(=O)n3C)cc1OC,-,-,-,0,?
Cc1ccn2cc(CNC(=O)c3cccc(C(F)(F)F)c3)nc2c1,0,0,-,0,0
C[C@]1(OC(=O)/C=C/c2ccccc2)C[C@@H](O)[C@]2(O)C=CO[C@@H](O[C@@H]3O[C@H](CO)[C@@H](O)[C@H](O)[C@H]3O)[C@@H]21,0,18µM,-,0,0
O=C(CN1C(=O)c2ccccc2C1=O)Nc1ccccc1C(F)(F)F,0,0,0,0,0
CC(C)C(=O)Nc1sc2c(c1C#N)CCCCC2,0,0,32µM,0,0
C[C@H]1[C@H]2CC[C@H]3C4CC=C5C[C@@H](N(C)C)CC[C@]5(C)C4CC[C@]23CN1C (some centres not stated),-,-,0,-,-
C#CCOCCOCCOCCNc1nc(N2CCN(C(=O)[C@H]([C@@H](C)CC)n3cc([C@@H](N)CO)nn3)CC2)nc(N2CCN(C(=O)[C@H]([C@@H](C)CC)n3cc([C@@H](N)CC(C)C)nn3)CC2)n1,50.1µM,0[12.7 µM],0,0,50.1µM
COc1ccccc1N1CCN(CCc2n[nH]c(=S)n2-c2ccccc2)CC1,50µM,?,0,0,18µM
